Laboratory results taken from ChEMBL document CHEMBL1961873, “Compounds: GSK PKIS; Assays: Nanosyn kinase panel” (2012).

Experiments:
[1] = biological target: Serine/threonine-protein kinase pim-2 (Homo sapiens) (UniProt Q9P1W9); details: at 1 µM;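 further: each value is a mean of the inhibition measurements against the kinase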
[2] = biological target: Serine/threonine-protein kinase pim-3 (Homo sapiens) (UniProt Q86V86); details: at 0.1 µM
[3] = biological target: Serine/threonine-protein kinase pim-3 (Homo sapiens) (UniProt Q86V86); details: at 1 µM
[4] = biological target: T1, MAP kinase-activated protein kinase 5 (Homo sapiens) (UniProt Q8IW41); details: at 0.1 µM
T1 sequence (whole entry): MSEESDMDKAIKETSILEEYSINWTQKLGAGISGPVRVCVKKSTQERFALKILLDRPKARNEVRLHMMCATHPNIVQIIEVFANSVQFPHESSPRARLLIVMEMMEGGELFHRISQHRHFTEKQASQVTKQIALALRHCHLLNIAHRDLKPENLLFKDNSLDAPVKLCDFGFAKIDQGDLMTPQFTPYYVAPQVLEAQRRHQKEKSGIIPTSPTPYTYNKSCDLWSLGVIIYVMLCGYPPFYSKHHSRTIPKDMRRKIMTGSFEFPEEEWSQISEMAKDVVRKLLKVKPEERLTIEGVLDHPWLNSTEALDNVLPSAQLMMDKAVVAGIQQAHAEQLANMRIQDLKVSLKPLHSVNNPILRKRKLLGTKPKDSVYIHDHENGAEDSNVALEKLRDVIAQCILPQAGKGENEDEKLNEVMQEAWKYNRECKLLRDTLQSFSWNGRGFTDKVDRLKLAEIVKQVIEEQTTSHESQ

[5] = biological target: T1, MAP kinase-activated protein kinase 5 (Homo sapiens); details: at 1 µM
[6] = biological target: Serine/threonine-protein kinase SIK1 (Homo sapiens) (UniProt P57059); details: at 0.1 µM
Chain of Serine/threonine-protein kinase SIK1 (Homo sapiens) (P57059 whole entry): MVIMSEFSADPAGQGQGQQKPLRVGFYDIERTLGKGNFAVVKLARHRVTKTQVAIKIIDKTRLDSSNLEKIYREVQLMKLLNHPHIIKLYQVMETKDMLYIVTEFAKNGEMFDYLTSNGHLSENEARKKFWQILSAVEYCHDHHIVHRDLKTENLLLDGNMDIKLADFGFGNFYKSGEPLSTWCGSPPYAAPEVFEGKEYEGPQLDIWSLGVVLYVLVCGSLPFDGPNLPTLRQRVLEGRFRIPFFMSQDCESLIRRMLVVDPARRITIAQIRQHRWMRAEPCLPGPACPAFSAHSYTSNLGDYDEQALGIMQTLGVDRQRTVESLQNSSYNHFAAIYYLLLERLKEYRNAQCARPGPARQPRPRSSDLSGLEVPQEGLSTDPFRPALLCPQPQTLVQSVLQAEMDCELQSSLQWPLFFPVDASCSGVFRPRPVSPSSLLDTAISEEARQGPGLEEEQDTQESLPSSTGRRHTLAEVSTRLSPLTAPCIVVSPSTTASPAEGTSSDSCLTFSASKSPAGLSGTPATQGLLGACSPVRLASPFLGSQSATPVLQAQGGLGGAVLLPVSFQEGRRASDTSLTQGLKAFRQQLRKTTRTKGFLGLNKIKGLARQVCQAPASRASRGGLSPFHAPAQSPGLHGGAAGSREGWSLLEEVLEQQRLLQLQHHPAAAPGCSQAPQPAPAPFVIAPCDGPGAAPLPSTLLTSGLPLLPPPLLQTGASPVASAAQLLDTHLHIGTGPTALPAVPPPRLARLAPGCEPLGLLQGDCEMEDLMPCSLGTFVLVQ

[7] = biological target: Serine/threonine-protein kinase SIK1 (Homo sapiens) (UniProt P57059); details: at 1 µM
[8] = biological target: Serine/threonine-protein kinase SIK2 (Homo sapiens) (UniProt Q9H0K1); details: at 0.1 µM
Chain of Serine/threonine-protein kinase SIK2 (Homo sapiens) (Q9H0K1 whole entry, looked up): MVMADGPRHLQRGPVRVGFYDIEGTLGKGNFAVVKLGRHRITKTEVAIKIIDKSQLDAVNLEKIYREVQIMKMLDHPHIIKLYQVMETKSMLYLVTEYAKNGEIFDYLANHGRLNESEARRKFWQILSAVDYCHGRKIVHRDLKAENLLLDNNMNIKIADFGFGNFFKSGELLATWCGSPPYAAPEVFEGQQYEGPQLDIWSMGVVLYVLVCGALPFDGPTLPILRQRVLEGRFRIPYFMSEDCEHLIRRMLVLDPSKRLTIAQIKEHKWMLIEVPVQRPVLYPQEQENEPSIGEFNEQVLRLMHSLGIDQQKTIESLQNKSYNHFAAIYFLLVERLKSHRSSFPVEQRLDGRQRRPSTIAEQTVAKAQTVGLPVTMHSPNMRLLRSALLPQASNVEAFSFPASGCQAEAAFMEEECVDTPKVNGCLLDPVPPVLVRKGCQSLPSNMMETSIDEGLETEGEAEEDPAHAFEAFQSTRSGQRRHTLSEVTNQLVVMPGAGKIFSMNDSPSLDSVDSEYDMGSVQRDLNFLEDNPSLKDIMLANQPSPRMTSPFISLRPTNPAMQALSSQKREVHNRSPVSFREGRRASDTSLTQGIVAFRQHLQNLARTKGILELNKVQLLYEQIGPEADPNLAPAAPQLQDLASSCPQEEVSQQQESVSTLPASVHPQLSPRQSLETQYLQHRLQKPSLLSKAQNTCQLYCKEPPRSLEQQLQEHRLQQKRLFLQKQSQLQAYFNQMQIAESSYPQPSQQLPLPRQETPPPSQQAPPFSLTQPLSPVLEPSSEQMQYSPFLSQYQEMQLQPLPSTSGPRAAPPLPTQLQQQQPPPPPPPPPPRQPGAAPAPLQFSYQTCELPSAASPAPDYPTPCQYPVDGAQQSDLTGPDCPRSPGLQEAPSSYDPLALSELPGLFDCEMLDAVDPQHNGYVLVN

[9] = biological target: Serine/threonine-protein kinase SIK2 (Homo sapiens) (UniProt Q9H0K1); details: at 1 µM
[10] = biological target: T2, Serine/threonine-protein kinase TBK1 (Homo sapiens) (UniProt Q9UHD2); details: at 0.1 µM
T2 sequence (whole entry): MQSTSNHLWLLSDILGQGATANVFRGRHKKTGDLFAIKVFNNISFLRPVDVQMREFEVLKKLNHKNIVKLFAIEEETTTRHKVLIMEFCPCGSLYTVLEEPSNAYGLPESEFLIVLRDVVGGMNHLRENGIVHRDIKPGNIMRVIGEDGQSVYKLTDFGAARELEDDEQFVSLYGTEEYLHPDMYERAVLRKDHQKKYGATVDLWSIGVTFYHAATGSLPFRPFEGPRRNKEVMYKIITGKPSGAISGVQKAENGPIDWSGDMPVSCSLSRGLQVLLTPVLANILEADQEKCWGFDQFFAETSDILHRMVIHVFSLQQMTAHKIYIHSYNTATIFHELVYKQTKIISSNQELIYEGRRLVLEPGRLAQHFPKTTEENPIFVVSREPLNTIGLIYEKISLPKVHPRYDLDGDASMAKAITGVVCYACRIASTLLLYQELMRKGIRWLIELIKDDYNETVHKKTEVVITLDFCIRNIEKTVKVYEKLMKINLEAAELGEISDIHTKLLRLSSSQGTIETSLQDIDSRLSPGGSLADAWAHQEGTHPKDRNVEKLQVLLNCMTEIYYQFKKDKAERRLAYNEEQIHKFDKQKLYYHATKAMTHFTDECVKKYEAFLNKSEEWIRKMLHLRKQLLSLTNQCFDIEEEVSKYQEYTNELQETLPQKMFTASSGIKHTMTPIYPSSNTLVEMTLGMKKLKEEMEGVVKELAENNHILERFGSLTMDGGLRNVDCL

[11] = biological target: T2, Serine/threonine-protein kinase TBK1 (Homo sapiens); details: at 1 µM
[12] = biological target: T3, Testis-specific serine/threonine-protein kinase 1 (Homo sapiens) (UniProt Q9BXA7); details: at 0.1 µM
T3 sequence (whole entry): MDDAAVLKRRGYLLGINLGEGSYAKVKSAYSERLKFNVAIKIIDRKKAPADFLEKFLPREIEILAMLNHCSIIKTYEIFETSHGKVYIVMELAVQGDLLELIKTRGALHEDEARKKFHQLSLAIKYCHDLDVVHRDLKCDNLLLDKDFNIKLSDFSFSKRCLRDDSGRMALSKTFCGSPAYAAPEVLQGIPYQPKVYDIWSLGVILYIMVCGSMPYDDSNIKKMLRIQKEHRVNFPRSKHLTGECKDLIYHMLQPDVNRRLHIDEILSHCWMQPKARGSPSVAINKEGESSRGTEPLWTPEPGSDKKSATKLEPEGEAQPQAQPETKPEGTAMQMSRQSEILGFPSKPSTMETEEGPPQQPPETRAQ

[13] = biological target: T3, Testis-specific serine/threonine-protein kinase 1 (Homo sapiens); details: at 1 µM
[14] = biological target: T4, Testis-specific serine/threonine-protein kinase 2 (Homo sapiens) (UniProt Q96PF2); details: at 0.1 µM
T4 sequence (whole entry): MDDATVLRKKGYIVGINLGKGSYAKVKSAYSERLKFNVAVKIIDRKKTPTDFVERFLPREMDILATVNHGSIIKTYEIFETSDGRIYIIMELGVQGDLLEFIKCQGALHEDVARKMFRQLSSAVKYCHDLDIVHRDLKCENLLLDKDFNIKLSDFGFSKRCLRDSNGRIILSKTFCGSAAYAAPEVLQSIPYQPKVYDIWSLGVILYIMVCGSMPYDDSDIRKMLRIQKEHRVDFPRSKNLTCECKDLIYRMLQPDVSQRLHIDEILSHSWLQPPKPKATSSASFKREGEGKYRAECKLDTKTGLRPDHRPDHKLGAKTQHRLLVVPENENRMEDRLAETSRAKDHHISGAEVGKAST

[15] = biological target: T4, Testis-specific serine/threonine-protein kinase 2 (Homo sapiens); details: at 1 µM
[16] = biological target: Casein kinase I isoform alpha (Homo sapiens) (UniProt P48729); details: at 0.1 µM
Chain of Casein kinase I isoform alpha (Homo sapiens) (P48729 2-337 limits assumed): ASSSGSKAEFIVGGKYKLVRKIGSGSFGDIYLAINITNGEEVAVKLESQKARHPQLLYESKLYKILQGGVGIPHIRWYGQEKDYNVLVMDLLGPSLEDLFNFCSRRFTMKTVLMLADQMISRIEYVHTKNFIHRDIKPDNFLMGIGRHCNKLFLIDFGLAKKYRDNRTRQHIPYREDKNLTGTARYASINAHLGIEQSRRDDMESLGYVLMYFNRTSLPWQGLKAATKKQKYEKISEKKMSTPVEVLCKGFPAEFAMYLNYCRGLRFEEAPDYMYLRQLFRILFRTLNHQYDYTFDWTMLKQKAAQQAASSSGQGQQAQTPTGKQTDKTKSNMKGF

[17] = biological target: Casein kinase I isoform alpha (Homo sapiens) (UniProt P48729); details: at 1 µM
[18] = biological target: Casein kinase I isoform gamma-1 (Homo sapiens) (UniProt Q9HCP0); details: at 0.1 µM
Chain of Casein kinase I isoform gamma-1 (Homo sapiens) (Q9HCP0 whole entry, looked up, canonical isoform): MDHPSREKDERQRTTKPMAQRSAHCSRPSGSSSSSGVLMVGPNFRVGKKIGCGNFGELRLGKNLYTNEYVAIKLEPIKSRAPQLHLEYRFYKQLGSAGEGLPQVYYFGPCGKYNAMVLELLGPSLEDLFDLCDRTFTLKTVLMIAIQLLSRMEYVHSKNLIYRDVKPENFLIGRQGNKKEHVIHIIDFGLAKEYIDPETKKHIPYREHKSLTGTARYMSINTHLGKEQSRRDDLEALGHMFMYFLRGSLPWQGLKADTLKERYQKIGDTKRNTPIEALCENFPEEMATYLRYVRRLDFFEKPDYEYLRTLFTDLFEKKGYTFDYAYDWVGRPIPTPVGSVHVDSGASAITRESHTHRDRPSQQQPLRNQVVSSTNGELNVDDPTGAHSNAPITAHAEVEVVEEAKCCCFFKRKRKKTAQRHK

[19] = biological target: Casein kinase I isoform gamma-1 (Homo sapiens) (UniProt Q9HCP0); details: at 1 µM
[20] = biological target: Casein kinase I isoform gamma-2 (Homo sapiens) (UniProt P78368); details: at 0.1 µM;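 further: values are mean inhibition figures reported as part of the GSK PKIS dataset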
Chain of Casein kinase I isoform gamma-2 (Homo sapiens) (P78368 whole entry, looked up, canonical isoform): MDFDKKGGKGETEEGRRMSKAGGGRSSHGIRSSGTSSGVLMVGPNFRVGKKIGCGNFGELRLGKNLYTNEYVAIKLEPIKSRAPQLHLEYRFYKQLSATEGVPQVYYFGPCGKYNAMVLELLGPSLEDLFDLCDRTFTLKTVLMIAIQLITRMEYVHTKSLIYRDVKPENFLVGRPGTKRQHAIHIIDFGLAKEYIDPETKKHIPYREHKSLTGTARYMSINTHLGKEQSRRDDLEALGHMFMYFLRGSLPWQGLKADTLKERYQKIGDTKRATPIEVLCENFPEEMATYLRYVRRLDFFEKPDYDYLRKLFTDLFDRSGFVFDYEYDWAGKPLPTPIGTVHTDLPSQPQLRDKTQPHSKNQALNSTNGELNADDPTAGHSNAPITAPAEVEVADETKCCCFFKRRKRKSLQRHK

Chain of Serine/threonine-protein kinase pim-2 (Homo sapiens) (Q9P1W9 whole entry, looked up): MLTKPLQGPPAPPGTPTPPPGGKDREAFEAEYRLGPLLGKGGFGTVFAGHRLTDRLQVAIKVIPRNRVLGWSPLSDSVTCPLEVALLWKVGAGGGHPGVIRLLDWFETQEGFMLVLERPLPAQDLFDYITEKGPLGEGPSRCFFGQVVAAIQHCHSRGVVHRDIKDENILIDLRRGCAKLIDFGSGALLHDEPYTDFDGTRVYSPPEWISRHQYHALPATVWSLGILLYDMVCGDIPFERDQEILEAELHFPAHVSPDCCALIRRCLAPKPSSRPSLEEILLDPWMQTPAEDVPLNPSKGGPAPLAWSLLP

SMILES | inhibition [1] [%] | inhibition [2] [%] | inhibition [3] [%] | inhibition [4] [%] | inhibition [5] [%] | inhibition [6] [%] | inhibition [7] [%] | inhibition [8] [%] | inhibition [9] [%] | inhibition [10] [%] | inhibition [11] [%] | inhibition [12] [%] | inhibition [13] [%] | inhibition [14] [%] | inhibition [15] [%] | inhibition [16] [%] | inhibition [17] [%] | inhibition [18] [%] | inhibition [19] [%] | inhibition [20] [%]
CS(=O)(=O)CCNCc1ccc(-c2ccc3ncnc(Nc4ccc(OCc5ccccc5)c(C(F)(F)F)c4)c3c2)o1 | 1.13 | -1.28 | -0.2 | 1.1 | 1.66 | 4.5 | 6.16 | 4.8 | 2.29 | 0.23 | 1.05 | 3.83 | 3.88 | 0.53 | 0.75 | 2.27 | 0.82 | 3.86 | 8.13 | 3.82
O=C(O[C@H]1CN[C@H](C#Cc2cc3ncnc(Nc4ccc(Cc5ccccc5)cc4)c3s2)C1)N1CCOCC1 | 1.06 | 1.54 | 3.8 | 0.58 | -0.05 | 0.92 | -0.23 | -0.21 | -0.83 | -0.27 | 1.65 | 0.42 | 0.57 | 1.12 | -0.88 | 0.51 | 1.74 | 2.25 | 2.28 | 2.49
CCn1c(-c2nonc2N)nc2c(C#CC(C)(C)O)nc(OC[C@H](N)c3ccccc3)cc21 | 3.44 | 0.83 | 4.27 | 0.68 | 1.6 | 3.53 | 7.29 | 1.31 | -1.51 | 3.75 | 6.85 | 7.96 | 44.1 | 0.93 | 2.24 | 2.03 | 11.4 | 1.99 | 5.61 | 1.71
CNC(=O)c1cncc(/C=C/c2ccccc2Cl)c1 | 0.04 | 3.4 | 5.1 | 0.27 | 1.73 | 2.02 | 25.6 | 2.24 | 8.3 | 0.45 | 4.1 | 0.22 | 1.52 | -0.03 | 2.91 | 0.76 | -0.31 | 0.2 | -0.31 | 0.91
CCn1c(-c2nonc2N)nc2cnc(Oc3cccc(NC(=O)c4ccc(N(C)C)cc4)c3)cc21 | 1.39 | -0.12 | 1.67 | 0.33 | -1.26 | 1.57 | 2.47 | 4.79 | 4.74 | 0.53 | 6.31 | 10.9 | 52.2 | -0.81 | -0.76 | 2.09 | 7.22 | 1.44 | 1.65 | 1.06
Fc1ccc(-c2cc(-c3c[nH]nc3-c3ccccn3)ccn2)cc1 | -1.45 | -0.42 | 1.85 | 2.19 | 4.27 | 3.49 | 8.52 | 7.67 | 8 | 0.43 | 3.03 | 6.33 | 9.18 | 4.38 | 6.99 | 3.27 | 5.16 | 4.51 | 7.09 | 4.03
CC(C)COC(=O)c1ccc2c(c1)/C(=C/Nc1ccc(S(N)(=O)=O)cc1)C(=O)N2 | 5.85 | 8.76 | 48.8 | -0.6 | 1.18 | 2.01 | 72.2 | 4.76 | 39.7 | 38.1 | 82.9 | 11.4 | 50.2 | -0.78 | 0.83 | -2 | 1.61 | -1.63 | 7.57 | -1.09
CCN(CC)S(=O)(=O)c1ccc(OC)c(Nc2ncc(-c3ccccc3)o2)c1 | 0.18 | 2.06 | 3.12 | 0.51 | 0.24 | 1.24 | 6.72 | 3.3 | 2.83 | 1.32 | 4.22 | 0.3 | -0.98 | -0.73 | -0.01 | 1.13 | 1.02 | 0.91 | 0.27 | 0.3
COc1ccc(-c2oc3ncnc(N)c3c2-c2ccc(NC(=O)Nc3cc(C(F)(F)F)ccc3F)cc2)cc1 | 1.06 | 0.37 | 5 | 2.58 | 4.28 | 6.56 | 14.4 | 11.9 | 10.7 | 1.47 | 3.95 | 4.93 | 5.3 | 3.63 | 3.45 | 3.27 | 3.17 | 2.43 | 3.7 | 2.18
CNC(=O)c1cccc(C#Cc2cncnc2Nc2ccc(OCc3cccc(F)c3)c(Cl)c2)c1 | -1.75 | 0.69 | 2.29 | 0.27 | 1.49 | 2.11 | 3.26 | -1.57 | -1.75 | -0.71 | 0.61 | 1.65 | 1.56 | 1.7 | 2.08 | -4.8 | 0.1 | 1.2 | 1.46 | 1.23
NS(=O)(=O)c1ccc(N/N=C2\C(=O)Nc3ccc4ncccc4c32)cc1 | 9.88 | 1.09 | 12.5 | 1.52 | 8.94 | 2.74 | 31.3 | -0.54 | 31.6 | 7.16 | 50.4 | 5.63 | 34.9 | 0.69 | 4.1 | 4.04 | 21.3 | 2.39 | 8.12 | 1.41
CCn1c(-c2nonc2N)nc2ccccc21 | 1.82 | -0.8 | 10.7 | 0.58 | -0.74 | 7.25 | 7.65 | 9.3 | 1.28 | 3.25 | 3.36 | 2.04 | 0.61 | 0.97 | -0.93 | 2.92 | 3.37 | 1.61 | 3.25 | 0.92
Fc1cccc(COc2ccc(Nc3ncnc4sc(-c5ccco5)cc34)cc2Cl)c1 | 0.73 | -1.54 | -0.36 | 0.95 | 1.47 | 2.24 | 9.68 | 3.95 | 5.81 | 0.55 | 2.89 | 2.79 | 3.11 | 0.52 | 2.23 | 3.24 | 3.14 | 4.55 | 4.42 | 4.05
NC(=O)c1sc(-n2cnc3ccc(C(F)(F)F)cc32)cc1OCc1ccccc1Br | -0.68 | 1.1 | 0.16 | 1.65 | 2.02 | 6.13 | 9.77 | 5.75 | 9.85 | 0.45 | 2.04 | 3.44 | 3.86 | 2.62 | 2.38 | 0.93 | 2.88 | 3.36 | 3.78 | 3.03
